What all share (parameters): scale not given: direction of the effect not stated beside the values
Experiment [1] concerns the target Protein translocase subunit SecA (Escherichia coli (strain K12)) (UniProt P10408). In words: Assay to Identify E. coli SecA ATPase Inhibitors. It counts as functional. As to conditions: 30 µM.
The target of experiment [2] is T1, Ubiquitin-activating enzyme e1, putative (Leishmania donovani (strain BPK282A1)) (UniProt E9BSI1).
T1 sequence (whole entry): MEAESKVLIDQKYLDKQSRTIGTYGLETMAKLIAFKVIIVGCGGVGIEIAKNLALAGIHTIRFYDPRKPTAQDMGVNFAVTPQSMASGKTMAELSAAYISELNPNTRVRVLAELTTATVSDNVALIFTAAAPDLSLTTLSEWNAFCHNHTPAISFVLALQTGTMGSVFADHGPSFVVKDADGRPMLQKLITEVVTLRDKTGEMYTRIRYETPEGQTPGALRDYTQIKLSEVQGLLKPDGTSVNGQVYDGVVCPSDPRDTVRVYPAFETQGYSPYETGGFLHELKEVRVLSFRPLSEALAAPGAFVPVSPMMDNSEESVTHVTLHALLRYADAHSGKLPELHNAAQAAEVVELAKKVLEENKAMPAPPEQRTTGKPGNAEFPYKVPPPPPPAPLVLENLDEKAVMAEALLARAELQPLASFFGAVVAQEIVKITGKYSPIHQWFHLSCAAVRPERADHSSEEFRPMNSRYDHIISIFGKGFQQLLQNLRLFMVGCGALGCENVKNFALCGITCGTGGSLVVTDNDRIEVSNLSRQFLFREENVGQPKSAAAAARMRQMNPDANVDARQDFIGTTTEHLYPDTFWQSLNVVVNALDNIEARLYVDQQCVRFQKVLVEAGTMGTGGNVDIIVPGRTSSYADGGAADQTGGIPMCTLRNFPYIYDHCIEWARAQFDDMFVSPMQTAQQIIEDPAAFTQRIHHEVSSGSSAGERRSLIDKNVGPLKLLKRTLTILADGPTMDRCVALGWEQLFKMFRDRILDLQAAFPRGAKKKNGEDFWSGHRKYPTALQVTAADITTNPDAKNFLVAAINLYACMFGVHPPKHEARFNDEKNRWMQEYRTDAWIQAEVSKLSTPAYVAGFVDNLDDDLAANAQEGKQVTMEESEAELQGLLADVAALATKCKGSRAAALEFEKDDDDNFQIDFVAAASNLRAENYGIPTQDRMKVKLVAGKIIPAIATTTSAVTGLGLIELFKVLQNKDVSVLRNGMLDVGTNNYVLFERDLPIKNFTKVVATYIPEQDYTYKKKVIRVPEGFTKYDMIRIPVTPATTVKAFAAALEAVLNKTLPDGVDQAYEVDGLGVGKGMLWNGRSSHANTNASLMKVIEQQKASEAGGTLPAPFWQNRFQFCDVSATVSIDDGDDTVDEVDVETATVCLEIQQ
Kind of experiment: Leishmania donovani Ubiquitin Activating Enzyme (LdE1). It counts as functional. As to conditions: 30 µM.

The target in experiment [3] is AMP-activated protein kinase, AMPK (Homo sapiens) (UniProt P54646+O43741+P54619+Q9UGJ0+Q9Y478+Q13131+Q9UGI9). In words: AMP-dependent Kinase enzyme assay. An in vitro enzyme assay that detects ADP turnover that is directly proportional to AMPK activity. This uses naive AMPK that is activated during the assay with MK-8722. The class given is functional. The following applies: 30 µM.

Experiment [4] has as its target Sialic acid-binding Ig-like lectin 9 (Homo sapiens) (UniProt Q9Y336). In words: Hs-Siglec9 ALPHAscreen SOP 20170721. As to conditions: 10 µM. On the technique in general: Bead proximity is the source of the signal in Alpha formats.
Another experiment concerns Trypanosoma cruzi. Kind of experiment: Trypanosoma cruzi phosphomannomutase and mannose-1-phosphate guanylyltransferase assay. The class given is functional. As to conditions: 10 µM.
The target in experiment [5] is T2, Arginase-2, mitochondrial (Homo sapiens) (UniProt P78540).
T2 sequence (whole entry): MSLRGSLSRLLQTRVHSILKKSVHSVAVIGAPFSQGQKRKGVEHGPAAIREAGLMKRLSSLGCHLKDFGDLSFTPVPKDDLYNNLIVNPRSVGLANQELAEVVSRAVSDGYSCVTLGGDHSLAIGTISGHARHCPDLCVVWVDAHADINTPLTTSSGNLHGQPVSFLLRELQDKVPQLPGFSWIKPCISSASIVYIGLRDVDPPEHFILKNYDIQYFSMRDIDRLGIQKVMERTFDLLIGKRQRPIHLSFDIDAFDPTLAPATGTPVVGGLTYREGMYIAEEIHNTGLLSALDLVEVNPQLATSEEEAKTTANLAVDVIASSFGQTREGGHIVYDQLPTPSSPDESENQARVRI
Kind of experiment: in vitro enzyme assay to detect the production of urea directly proportional to the activity of Arginase II. Further: in the data most compounds retested in dose-response had high values. It counts as functional. As to conditions: 33.3 µM.

For experiment [6], the target named is T3, Proteasome subunit beta (Trypanosoma cruzi) (UniProt O96673).
T3 sequence (whole entry): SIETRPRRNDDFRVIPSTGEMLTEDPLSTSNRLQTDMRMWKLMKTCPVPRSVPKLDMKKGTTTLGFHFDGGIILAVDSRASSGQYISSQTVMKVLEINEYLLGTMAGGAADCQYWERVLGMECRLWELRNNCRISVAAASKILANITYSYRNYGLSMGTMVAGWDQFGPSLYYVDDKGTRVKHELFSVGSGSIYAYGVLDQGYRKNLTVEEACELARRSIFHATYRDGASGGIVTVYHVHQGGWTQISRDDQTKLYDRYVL
Kind of experiment: Trypanosoma cruzi proteasome chymotrypsin-like activity (TcProtChymo) assay. Further: in the data most compounds retested in dose-response had high values. It counts as functional. As to conditions: 9.37 µM.

The species entered for the next experiment is Homo sapiens. In words: To identify inhibition of the IFN signalling (Jak-Stat) pathway via expression of an eGFP reporter gene under the control of an IFN-stimulated response element (ISRE) containing MxA promoter. The class given is functional. The following applies: 30 µM. In general terms: A reporter such as luciferase makes a cellular process visible.

The target of experiment [7] is T4, Tyrosyl-tRNA synthetase, putative (Trypanosoma cruzi (strain CL Brener)) (UniProt Q4DSP6).
T4 sequence (whole entry): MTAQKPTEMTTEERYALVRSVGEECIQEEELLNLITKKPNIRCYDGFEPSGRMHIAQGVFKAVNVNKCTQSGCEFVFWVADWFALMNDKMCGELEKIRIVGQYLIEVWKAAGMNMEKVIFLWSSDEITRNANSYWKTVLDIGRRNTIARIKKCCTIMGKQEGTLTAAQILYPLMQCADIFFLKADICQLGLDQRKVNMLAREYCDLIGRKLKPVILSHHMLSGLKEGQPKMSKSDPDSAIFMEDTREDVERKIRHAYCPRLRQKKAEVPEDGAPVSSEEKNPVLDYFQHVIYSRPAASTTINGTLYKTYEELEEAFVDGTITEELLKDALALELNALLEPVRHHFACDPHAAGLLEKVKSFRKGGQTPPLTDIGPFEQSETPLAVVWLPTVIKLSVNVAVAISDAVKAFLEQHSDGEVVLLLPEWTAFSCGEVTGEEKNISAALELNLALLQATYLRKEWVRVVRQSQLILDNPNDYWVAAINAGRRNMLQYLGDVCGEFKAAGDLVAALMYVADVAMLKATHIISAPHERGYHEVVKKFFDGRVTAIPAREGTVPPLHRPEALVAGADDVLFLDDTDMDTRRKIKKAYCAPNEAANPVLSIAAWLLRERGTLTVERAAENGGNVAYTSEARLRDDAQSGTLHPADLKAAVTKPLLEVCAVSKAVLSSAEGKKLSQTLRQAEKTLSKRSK
Kind of experiment: Trypanosoma cruzi tyrosyl tRNA synthetase (TcYRS) _High Tyrosine SOP. Further: in the data most compounds retested in dose-response had high values. It counts as functional. As to conditions: 30 µM.

The target in experiment [8] is T4, Tyrosyl-tRNA synthetase, putative (Trypanosoma cruzi (strain CL Brener)). In words: Trypanosoma cruzi tyrosyl tRNA synthetase (TcYRS) SOP. The class given is functional. The following applies: 30 µM.
The target of experiment [9] is Chromo domain-containing protein 1 (Saccharomyces cerevisiae (strain ATCC 204508 / S288c) (Baker's yeast)) (UniProt P32657). In words: ScCHD-1 Enzyme Inhibition Assay. Further: in the data most compounds retested in dose-response had high values. It counts as functional. As to conditions: 30 µM.

Structures are written as SMILES. For some of these results: Results with a measured potency or affinity are listed apart.

Chain of Protein translocase subunit SecA (Escherichia coli (strain K12)) (P10408 whole entry): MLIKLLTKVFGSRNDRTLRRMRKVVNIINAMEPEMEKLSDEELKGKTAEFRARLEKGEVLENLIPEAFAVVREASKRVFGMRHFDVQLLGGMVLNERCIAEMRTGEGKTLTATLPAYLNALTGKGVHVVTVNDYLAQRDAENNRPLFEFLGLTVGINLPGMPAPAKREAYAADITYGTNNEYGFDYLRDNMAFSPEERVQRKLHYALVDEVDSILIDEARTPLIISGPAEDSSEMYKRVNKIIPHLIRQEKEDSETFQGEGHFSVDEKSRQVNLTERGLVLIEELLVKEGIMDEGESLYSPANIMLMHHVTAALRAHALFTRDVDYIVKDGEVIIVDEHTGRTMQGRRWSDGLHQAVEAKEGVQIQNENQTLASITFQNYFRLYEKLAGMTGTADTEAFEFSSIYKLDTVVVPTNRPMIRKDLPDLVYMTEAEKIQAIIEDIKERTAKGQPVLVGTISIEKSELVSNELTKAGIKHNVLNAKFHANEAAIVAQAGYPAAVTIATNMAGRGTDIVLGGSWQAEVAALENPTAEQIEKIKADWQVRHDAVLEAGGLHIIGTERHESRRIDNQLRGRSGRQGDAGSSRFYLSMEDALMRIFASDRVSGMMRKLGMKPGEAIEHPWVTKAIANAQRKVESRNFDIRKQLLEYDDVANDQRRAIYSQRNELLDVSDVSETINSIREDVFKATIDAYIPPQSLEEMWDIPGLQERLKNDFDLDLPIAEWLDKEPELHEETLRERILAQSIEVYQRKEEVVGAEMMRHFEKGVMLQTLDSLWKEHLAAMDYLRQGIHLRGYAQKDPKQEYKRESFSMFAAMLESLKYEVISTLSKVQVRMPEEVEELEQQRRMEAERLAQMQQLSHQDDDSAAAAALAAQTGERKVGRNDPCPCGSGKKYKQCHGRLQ
Chain of Sialic acid-binding Ig-like lectin 9 (Homo sapiens) (Q9Y336 whole entry): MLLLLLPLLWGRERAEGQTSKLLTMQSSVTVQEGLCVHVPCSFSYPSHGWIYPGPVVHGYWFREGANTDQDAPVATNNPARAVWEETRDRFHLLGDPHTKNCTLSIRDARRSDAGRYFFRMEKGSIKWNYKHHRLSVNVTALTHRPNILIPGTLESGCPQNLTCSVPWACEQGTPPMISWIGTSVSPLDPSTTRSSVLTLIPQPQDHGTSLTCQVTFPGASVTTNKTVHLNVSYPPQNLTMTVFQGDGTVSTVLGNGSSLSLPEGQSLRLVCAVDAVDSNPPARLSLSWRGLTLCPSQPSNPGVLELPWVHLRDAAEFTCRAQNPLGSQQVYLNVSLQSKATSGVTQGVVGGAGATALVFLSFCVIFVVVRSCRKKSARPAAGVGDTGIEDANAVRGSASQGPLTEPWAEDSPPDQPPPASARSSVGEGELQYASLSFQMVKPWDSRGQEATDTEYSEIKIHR
Chain of Chromo domain-containing protein 1 (Saccharomyces cerevisiae (strain ATCC 204508 / S288c) (Baker's yeast)) (P32657 whole entry, the tested form may be a part): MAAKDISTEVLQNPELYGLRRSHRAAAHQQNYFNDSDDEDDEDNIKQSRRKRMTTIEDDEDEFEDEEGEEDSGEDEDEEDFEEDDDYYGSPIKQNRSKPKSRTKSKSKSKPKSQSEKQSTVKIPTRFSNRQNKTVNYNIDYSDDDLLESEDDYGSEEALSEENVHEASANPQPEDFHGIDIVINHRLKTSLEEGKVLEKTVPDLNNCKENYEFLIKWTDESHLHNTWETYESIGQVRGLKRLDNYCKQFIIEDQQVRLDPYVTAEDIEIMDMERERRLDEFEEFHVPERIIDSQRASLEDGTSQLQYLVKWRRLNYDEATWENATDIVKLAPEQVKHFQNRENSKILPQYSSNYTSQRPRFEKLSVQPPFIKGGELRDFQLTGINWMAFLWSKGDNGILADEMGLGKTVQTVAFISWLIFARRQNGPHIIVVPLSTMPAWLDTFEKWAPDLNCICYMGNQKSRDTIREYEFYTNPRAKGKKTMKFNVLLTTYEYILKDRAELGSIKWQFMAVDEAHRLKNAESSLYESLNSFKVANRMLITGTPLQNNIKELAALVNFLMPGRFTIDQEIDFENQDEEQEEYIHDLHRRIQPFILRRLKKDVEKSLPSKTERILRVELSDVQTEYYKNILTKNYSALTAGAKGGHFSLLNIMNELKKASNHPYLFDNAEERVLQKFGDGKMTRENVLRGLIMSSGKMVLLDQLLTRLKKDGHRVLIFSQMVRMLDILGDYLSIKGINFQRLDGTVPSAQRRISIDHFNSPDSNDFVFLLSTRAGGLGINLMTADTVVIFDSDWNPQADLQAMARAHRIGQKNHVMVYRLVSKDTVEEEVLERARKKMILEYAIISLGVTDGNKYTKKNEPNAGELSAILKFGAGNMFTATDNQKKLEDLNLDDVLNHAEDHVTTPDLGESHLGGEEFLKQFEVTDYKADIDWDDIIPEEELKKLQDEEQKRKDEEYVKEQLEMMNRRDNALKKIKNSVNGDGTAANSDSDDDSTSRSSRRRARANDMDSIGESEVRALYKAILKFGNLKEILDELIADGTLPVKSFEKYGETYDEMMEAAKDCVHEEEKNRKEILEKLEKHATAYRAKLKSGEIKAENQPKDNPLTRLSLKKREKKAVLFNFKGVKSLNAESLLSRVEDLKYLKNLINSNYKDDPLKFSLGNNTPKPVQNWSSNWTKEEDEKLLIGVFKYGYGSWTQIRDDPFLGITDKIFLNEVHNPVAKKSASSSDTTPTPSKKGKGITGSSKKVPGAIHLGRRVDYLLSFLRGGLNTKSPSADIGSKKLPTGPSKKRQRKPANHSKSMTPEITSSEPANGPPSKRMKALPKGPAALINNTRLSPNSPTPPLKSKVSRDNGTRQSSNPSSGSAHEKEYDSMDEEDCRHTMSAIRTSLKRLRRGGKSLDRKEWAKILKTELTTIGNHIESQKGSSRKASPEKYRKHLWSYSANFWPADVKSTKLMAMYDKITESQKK

As to `COc1cccc(N2CCN(Cc3ccc(NC(C)=O)cc3)CC2=O)c1`, the Percent Effect in experiment [1] was -2.84%; in [2] it was 18.1%; in [3], -5.61%; in experiment [4] it was 20.1%; with Trypanosoma cruzi, 6.51%; in experiment [5] it was 10.2%. In addition, the Percent Effect is 11.6% in experiment [6]; 4.1% in the experiment filed under Homo sapiens; 4.21% in experiment [7]; 15.4% in [8]; -2.22% in experiment [9].

Regarding `O=C([C@@H]1C[C@@H]2CCN(CCc3ccccc3)C[C@H]2O1)N1CCCC1`, the Percent Effect in [1] was 1.08%; in experiment [2] it was 8%; in experiment [3] it was 15%; in [4], -9.77%; in the experiment with Trypanosoma cruzi it was -7.09%; in experiment [5], 8.62%. Further, the Percent Effect was 14.7% in experiment [6]; -9.49% in the experiment listed under Homo sapiens; 4.25% in experiment [7]; 8.97% in [8]; 0.575% in experiment [9].

Regarding `OC(COCc1ccccc1Cl)CN1CC(n2cccn2)C1` (stereo unspecified), the Percent Effect in experiment [1] was 1.1%; in experiment [2], -15.8%; in experiment [3], 3.43%; in [4] it was -0.349%; in the experiment with Trypanosoma cruzi, -1.5%; in experiment [5], 6.9%. The Percent Effect in [6] was 14.5%; in the experiment listed under Homo sapiens, 9.39%; in [7], 4.41%; in experiment [8], 0%; in experiment [9], -9.18%.

As for `Cc1ccc(C(=O)N2CCC3(CCN(C(=O)c4cccnc4)C3)CC2)o1`, the Percent Effect in experiment [1] was -2.08%; in experiment [2], 13.5%; in experiment [3], 6.42%; in experiment [4], -12.6%; in the experiment with Trypanosoma cruzi, -3.62%; in experiment [5], 14.3%. For the same compound, the Percent Effect in [6] was 13.8%; in the experiment listed under Homo sapiens, -16.6%; in [7], 1.08%; in experiment [8], 5.13%; in experiment [9], -2.81%.

As for `c1ncn(Cc2cnc3n2CCN(Cc2ccsc2)CC3)n1`, the Percent Effect in experiment [1] was -7.34%; in experiment [2], 5.33%; in [3] it was 7.1%; in experiment [4], 2.34%; in the experiment with Trypanosoma cruzi, -5.32%; in experiment [5], -2.1%. The Percent Effect came out at 5.9% in experiment [6]; 14.2% in the experiment listed under Homo sapiens; 2.13% in [7]; 8.97% in experiment [8]; 2.03% in experiment [9].

Regarding `O=C(NCCCn1nc2ccccn2c1=O)NC1CCC(O)CC1` (stereo unspecified), the Percent Effect is -2.16% in experiment [1]; 2.74% in experiment [2]; 9.76% in [3]; 3.96% in experiment [4]; -8.62% with Trypanosoma cruzi; 0.455% in experiment [5]. The Percent Effect in experiment [6] was 22.5%; in the experiment filed under Homo sapiens, 9.28%; in experiment [7], 0%; in experiment [8], 2.5%; in experiment [9], -4.68%.

For the compound `CCCc1nc(CN2CCN(CC(O)c3ccccc3)CC2)no1` (stereo unspecified), the Percent Effect is -2.75% in experiment [1]; 11.4% in [2]; -0.305% in experiment [3]; 1.98% in [4]; -1.54% in the experiment on Trypanosoma cruzi; 4.09% in experiment [5]. Besides, the Percent Effect in [6] is 8.23%; in the experiment listed under Homo sapiens it was 7.59%; in experiment [7], 5.21%; in experiment [8], -2.53%; in experiment [9], -26.1%.

With `CCC(C(=O)NC)N(c1cccc(C)c1)S(C)(=O)=O` (stereo unspecified), the Percent Effect in experiment [1] is -4.2%; in experiment [2] it was 16%; in experiment [3], -4.91%; in experiment [4], 18.5%; with Trypanosoma cruzi, 6.72%; in experiment [5], 41.7%. The Percent Effect was 4.71% in [6]; 9.46% in the experiment filed under Homo sapiens; 4.92% in experiment [7]; 13.6% in [8]; -3.23% in experiment [9].

With `Cc1ccc(CN2C[C@@H]3COC[C@H](NS(C)(=O)=O)[C@@H]3C2)o1`, the Percent Effect was -3.56% in experiment [1]; 13.3% in [2]; 3.44% in experiment [3]; -1.89% in experiment [4]; -4.05% with Trypanosoma cruzi; -56.8% in experiment [5]. In addition, the Percent Effect was 7.86% in experiment [6]; 12.6% in the experiment listed under Homo sapiens; 4.17% in experiment [7]; 15% in [8]; -6.77% in experiment [9].

As to `COc1cccc(CCC2CCCN(C(=O)c3n[nH]c4c3CCC4)C2)c1` (stereo unspecified), the Percent Effect in experiment [1] is -4.51%; in experiment [2] it was -18.9%; in experiment [3], 3.21%; in experiment [4], 4.19%; in the experiment on Trypanosoma cruzi it was -1.35%; in experiment [5] it was -8.1%. Further, the Percent Effect was 5.69% in experiment [6]; 46.1% in the experiment filed under Homo sapiens; 11.1% in experiment [7]; 2.44% in experiment [8]; -1.85% in [9].

With `Cc1nc(Nc2ncccn2)cc(C2CCCN2C2CCOCC2)n1` (stereo unspecified), the Percent Effect in experiment [1] was -5.08%; in experiment [2], 6.76%; in experiment [3] it was 3.91%; in [4], 3.68%; in the experiment with Trypanosoma cruzi, 0.593%; in [5], -3.48%. The Percent Effect in experiment [6] is -1.72%; in the experiment listed under Homo sapiens, 13.7%; in experiment [7] it was 9.68%; in experiment [8], 11.7%; in experiment [9] it was -3.64%.

The record behind these values is ChEMBL document CHEMBL3988442, “University of Dundee, Small-Polar-MMV Screening Library” (2021).
